Test [1] in a line: growth inhibition of DIPG glioma cells, dose response, cell-based, SU-DIPG-XVII, MIPE5.0, CellTiter-Glo, qHTS (AID 1347060).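 For AC50: cells exposed to compound for 48 hours before viability readout.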 To be noted: SU-DIPG-XVII viability, CellTiter-Glo ATP luminescence. A general note: In ATP-based viability assays light output follows the ATP content of the culture.
Test [2] can be described thus: growth inhibition of DIPG glioma cells, dose response, cell-based, SU-DIPG-XIII, MIPE5.0, CellTiter-Glo, qHTS (AID 1347064; cut-off not given, nearly all actives have AC50 up to about 23 µM;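 for AC50: cells exposed to compound for 48 hours before the viability read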). Particulars: SU-DIPG-XIII viability, CellTiter-Glo ATP luminescence.
Test [3] is described as follows: SU-DIPG-XXV glioma cell viability, MIPE5.0 library, qHTS (AID 1347068; cut-off not given, nearly all actives have IC50 up to about 30 µM;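 for IC50: cells exposed to compound for 48 hours before viability readout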). (In general: qHTS replaces the single test concentration by a dilution series.)
A short description of test [4]: JHH-DIPG-1 glioma cell viability, MIPE5.0 library, CellTiter-Glo luminescence, qHTS (AID 1347067).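 Note: cells exposed to compound for 48 hours before readout.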 Particulars: JHH-DIPG-1 glioma viability, CellTiter-Glo ATP luminescence.
Test [5] can be described thus: viability loss in pontine glioma line – cell-based, SU-DIPG-XXV, MIPE5.0, CellTiter-Glo, qHTS, dose response (AID 1347065).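 Note: cells exposed to compound for 48 hours before ATP readout.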 Particulars: CellTiter-Glo ATP luminescence.
Test [6] is described as follows: LFS_MB_P medulloblastoma growth inhibition, cell-based, chromothripsis tumors, cisplatin or BGB combos (AID 1671449; in the data active = inhibition above about 80%;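 note: cells exposed for 96 hours; 0% = vehicle DMSO and 100% = killing by high DMSO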). Particulars: LFS_MB_P medulloblastoma cells.
The nature of test [7]: HDN33 neuroblastoma growth inhibition, cell-based, chromothripsis tumors, cisplatin or BGB combos (AID 1671450; in the data active = inhibition above about 80%;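 note: cells exposed to compound for four days; 0% = vehicle DMSO and 100% = cell killing by high DMSO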). Particulars: HDN33 neuroblastoma cells, stronger effect = higher value.
Test [8] can be described thus: ICB984 medulloblastoma cell growth inhibition, synergistic combos for chromothripsis tumors, cisplatin or BGB combos (AID 1671451; call rule not given here;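 note: cells exposed for 96 hours before readout; 0% = vehicle DMSO and 100% = killing by high DMSO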). Particulars: ICB984 medulloblastoma cells, drug combinations, stronger effect = higher value.
A short description of test [9]: LFS_MB_1R medulloblastoma cell growth inhibition, synergistic combos for chromothripsis tumors, cisplatin or BGB combos (AID 1671452; in the data active = inhibition above about 80%;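 note: cells exposed for 96 hours before readout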). To be noted: LFS_MB_1R medulloblastoma cells, stronger effect = higher value.
Test [10] is described as follows: HTB85 osteosarcoma cell growth inhibition, synergistic combos for chromothripsis tumors, BGB or cisplatin IC20 combos (AID 1671453; in the data active = inhibition above about 80%;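 note: cells exposed for 96 hours before readout; 0% = vehicle DMSO and 100% = high DMSO killing control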). To be noted: HTB85 osteosarcoma cells, drug combinations, stronger effect = higher value.
Test [11] in a line: CRL2098 osteosarcoma cell growth inhibition, synergistic combos for chromothripsis tumors, BGB or cisplatin IC20 combos (AID 1671454; in the data active = inhibition above about 80%;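 note: cells exposed for 96 h before readout; 0% = vehicle DMSO and 100% = killing by high DMSO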). Particulars: CRL2098 osteosarcoma cells, drug combinations, stronger effect = higher value.
A short description of test [12]: HD-MB03 medulloblastoma cell growth inhibition, synergistic combos for chromothripsis tumors, BGB or cisplatin IC20 combos (AID 1671455; in the data active = inhibition above about 83%;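 note: 0% = vehicle DMSO and 100% = high DMSO as cytotoxic control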). Particulars: HD-MB03 medulloblastoma cells, stronger effect = higher value.
Test [13] in a line: UWB1.289 ovarian carcinoma cell growth inhibition, synergistic combos for chromothripsis tumors, BGB or cisplatin combos (AID 1671456; in the data active = inhibition above about 80%;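 note: cells exposed to compound for four days; 0% = vehicle DMSO and 100% = killing by high DMSO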). To be noted: UWB1.289 ovarian carcinoma cells, stronger effect = higher value.
A short description of test [14]: LFS_MB_2R medulloblastoma cell growth inhibition, synergistic combos for chromothripsis tumors, cisplatin combos (AID 1671457; in the data active = inhibition above about 80%;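 note: cells exposed to compound for four days before readout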). Particulars: LFS_MB_2R medulloblastoma cells, stronger effect = higher value.
A short description of test [15]: MDA-MB-436 breast carcinoma cell growth inhibition, synergistic combos for chromothripsis tumors, BGB or cisplatin combos (AID 1671458; call rule not given here;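 note: cells exposed for 96 hours; 0% = vehicle DMSO and 100% = killing by high DMSO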). To be noted: MDA-MB-436 breast carcinoma growth inhibition, drug combinations, stronger effect = higher value.
Test [16] can be described thus: UWB1.289_BRCA1 ovarian cancer growth, cell-based, BGB or cisplatin combinations (AID 1671459; in the data active = inhibition above about 80%). Particulars: UWB1.289 BRCA1 ovarian carcinoma, drug combinations, stronger effect = higher value.
The nature of test [17]: human astrocyte viability loss, single and combined drugs, cytotoxicity control for chromothriptic childhood tumor combination screen, cell-based, BGB or cisplatin IC20 combos (AID 1671460; in the data active = inhibition above about 80%;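 note: cells exposed to compounds for 96 hours before viability readout; 0% = vehicle and 100% = killing control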). To be noted: Human astrocytes, drug combinations, stronger effect = higher value.
The nature of test [18]: growth inhibition of BT084 medulloblastoma cells, cell-based, ICGC_MB145, cisplatin and BGB IC40 combos (AID 1671461; in the data active = inhibition above about 80%;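 note: cells exposed to drugs for 96 hours; 0% = vehicle DMSO and 100% = high DMSO full killing control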). To be noted: drug combinations, stronger effect = higher value.
The nature of test [19]: growth inhibition of RCMB18 medulloblastoma cells, cell-based, cisplatin and BGB IC40 combos (AID 1671462; in the data active = inhibition above about 80%;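 note: cells exposed to compound for four days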). Particulars: stronger effect = higher value.
The nature of test [20]: growth inhibition of CRL1545 osteosarcoma cells, cell-based, cisplatin and BGB IC20 combos (AID 1671464; in the data active = inhibition above about 80%;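 note: cells exposed to compound for 96 hours before readout; 0% = vehicle DMSO and 100% = high DMSO killing control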). Particulars: stronger effect = higher value.
Test [21] can be described thus: sensitizers of A549 cells to miR-34 induction, primary screen, imaging, A549 dox-inducible miR-34, nuclei and caspase counts (AID 1347080;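 active = compounds whose cell count with miR-34 switched on is under 0.7 times the count with it off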). To be noted: A549 miR-34 inducible, Hoechst nuclei count, 48 h.
Test [22] in a line: survival rescue of mitochondrial mutant cells in low glucose, primary screen, MELAS cybrids, Rieske KO mouse fibroblasts, CellTiter-Glo (AID 1508586;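 active = mean z-score across replicates of 1.96 or higher in either the MELAS or the Rieske mutant cell line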;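 note: z relative to plate mean and SD of compound and empty wells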).
The mark [23] stands for this setting: measured here: combination with BGB IC40, at 0.05 µM.
[24] abbreviates: measured here: with BGB IC20 combination, at 0.5 µM.
The mark [25] stands for this setting: measured here: with cisplatin IC20 combination, at 0.5 µM.
Setting [26] is: measured here: combination with cisplatin, at 0.5 µM.
[27] abbreviates: measured here: combination with cisplatin, at 5 µM.

Inconclusive results are not listed. Active and inactive are the calls of the source. Unless noted, no cut-off is given here; in the data, nearly all actives have AC50 up to about 26 µM.

As to `CC(C)Cc1ccc([C@@H](C)C(=O)NS(C)(=O)=O)cc1`, the compound was called inactive in [1], in test [2] and in test [3].
`CNCCN(C)Cc1cn[nH]c1-c1ccc(OC2CC(OCCC3CCOCC3)C2)cc1` (stereo not drawn): the compound was classed as inactive in test [1], in [2], in [4] and in [3].
On to `Cc1ccc(C2=Nc3ccc(Cl)cc3OC2)cc1`, for which the result in [1], in test [2] and in test [3] was inactive.
Usually AC50 stands for the concentration giving half of the maximal activity seen. As for `Cc1cccc(Nc2nc(N[C@@H]3CCCC[C@@H]3N)ncc2C(N)=O)c1`, the AC50 in test [1] and in test [5] was 18.6 µM (active) throughout.
Regarding `COc1ncc(Nc2ncc(C(C)N3CCN(S(C)(=O)=O)CC3)cc2-c2nc(C)nc(N)n2)cc1F` (stereo not drawn), the AC50 in test [1] is 0.934 µM (active); in [5] it was 0.235 µM (active).
For `COc1ccc(Oc2cc(NCCC(F)(F)F)c3ncc(-c4ccc(C(=O)NC5CC5)c(C)c4)n3n2)c(F)c1F` the same measures were 0.059 µM (active) and 0.372 µM (active).
For `Nc1n[n+]([O-])c2ccccc2[n+]1[O-]`, the call in test [1], in [2] and in [3] was inactive.
Take `COc1cc(-c2cc(-c3ccc(N4CCNCC4)cc3)cnc2C)cc(OC)c1OC`: the outcome in [1], in test [2] and in test [3] was inactive.
With `CN1C(=O)c2sccc2N(C)c2nc(Nc3ccc(S(N)(=O)=O)cc3)ncc21`, the figures for the AC50 in test [1] and in test [5] were 14.8 µM (active) and 3.72 µM (active), respectively.
What is called IC50 is the midpoint of a concentration-inhibition curve. Regarding `Cc1cccc(-c2[nH]ncc2-c2ccc(F)c(-c3cnn(CCO)c3)c2)n1`, the outcome in test [1] and in [2] was inactive. The IC50 in test [3] was 26.3 µM (active).
By inhibition is commonly meant the change of the read-out against control, counted positive when it falls. In the case of `O=C(CCCCCCNC(=O)c1cnc(N(c2ccccc2)c2ccccc2Cl)nc1)NO`, the results for the AC50 in test [1], in test [2] and in [4] were 8.33 µM (active), 3.72 µM (active) and 7.42 µM (active), respectively. Also, the inhibition in test [6] (at 0.5 µM, stronger effect = higher value) is -18.4% (inactive); in test [6] (measured here: combination with BGB IC20, at 0.005 µM), -0.623%; in test [6] (measured here: combination with BGB IC40, at 0.005 µM) it was -22.7%; in [6] (setting [23]), -0.542%; in test [6] (measured here: combination with cisplatin, at 0.5 µM, stronger effect = higher value), -15.1%; in test [6] (measured here: combination with cisplatin, at 5 µM, stronger effect = higher value), 99.5%. In addition, the inhibition in test [7] (BGB combo, at 5 µM) is 50.4%; in test [7] (at 0.5 µM) it was 18.7% (inactive); in test [7] (cisplatin combo, at 5 µM), 56.8%; in test [7] (setting [24]), 15.8%; in test [7] (setting [25]), 22.8%; in test [7] (single agent, at 5 µM) it was 62.1%. Moreover, the inhibition was 12.6% in [8] (BGB IC20 combo, at 0.005 µM); -39.2% in test [8] (BGB IC40 combo, at 0.005 µM); 39.9% in test [8] (BGB IC40 combo, at 0.05 µM); -20.1% (inactive) in [8] (at 0.5 µM); 37.5% in test [8] (cisplatin combo, at 0.05 µM); -17.2% in test [8] (cisplatin combo, at 0.5 µM). The inhibition in test [8] (cisplatin combo, at 5 µM) was -24.9%; in test [8] (measured here: 5 uM single agent, at 5 µM) it was -20.1%; in test [9] (at 0.5 µM) it was -5.6% (inactive); in test [9] (setting [23]) it was -9.58%; in test [9] (setting [26]), -15.4%; in test [9] (setting [27]), 66.7%. The inhibition was -4.65% (inactive) in test [10] (at 0.5 µM); -17.2% in [10] (measured here: with BGB IC20, at 0.5 µM); 33.1% in [10] (measured here: with BGB IC20, at 5 µM); -7.92% in [10] (measured here: with cisplatin IC20, at 0.5 µM); 47.7% in test [10] (measured here: with cisplatin IC20, at 5 µM); 54% in test [10] (single agent, at 5 µM). Also, the inhibition is -36.3% (inactive) in test [11] (at 0.5 µM); -46.5% in test [11] (measured here: combination with BGB at IC20, at 0.5 µM); -0.706% in [11] (measured here: combination with cisplatin at IC20, at 0.5 µM); 7.2% (inactive) in test [12] (at 0.5 µM); -0.477% in [12] (measured here: combo with BGB at IC20, at 0.5 µM); 8.58% in [12] (measured here: combo with cisplatin at IC20, at 0.5 µM). For the same compound, the inhibition in test [13] (at 0.5 µM) was 8.33% (inactive); in [13] (measured here: inhibition with BGB combination, at 0.05 µM) it was -28.3%; in test [13] (measured here: inhibition with cisplatin combination, at 0.05 µM), -17.7%; in test [14] (at 0.5 µM) it was -16.9% (inactive); in test [14] (setting [26]) it was -6.73%; in [14] (setting [27]), 81%. For the same compound, the inhibition in test [15] (at 0.5 µM) is -11.7% (inactive); in [15] (measured here: BGB combination, at 0.5 µM), -16.5%; in test [15] (measured here: BGB combination, at 5 µM), 16.3%; in [15] (measured here: cisplatin combination, at 0.5 µM), -18%; in test [15] (measured here: cisplatin combination, at 5 µM), 30.9%; in test [16] (BGB combination, concentration series, at 5 µM) it was 70.5%. In addition, the inhibition was 15.1% (inactive) in test [16] (at 0.5 µM); 83% in test [16] (cisplatin combination, concentration series, at 5 µM); 10.7% (inactive) in test [17] (at 0.5 µM); 11.7% in test [17] (measured here: combo with BGB IC20, at 0.5 µM); 14% in test [17] (measured here: combo with cisplatin IC20, at 0.5 µM); 2.48% (inactive) in test [18] (at 0.5 µM). Besides, the inhibition in test [18] (cisplatin combination, at 0.5 µM) was 7.21%; in test [18] (cisplatin combination, at 5 µM), 78.9%; in test [18] (measured here: BGB IC40 combination 0.05 uM, at 0.05 µM), -0.825%; in test [18] (single agent, at 5 µM), 65%; in [19] (at 0.5 µM), -4.94% (inactive); in test [19] (cisplatin combo, at 5 µM) it was 64.2%. Moreover, the inhibition in [19] (measured here: BGB IC40 combination, at 0.05 µM) was -4.49%; in [19] (setting [26]), 5.58%; in test [19] (single agent, at 5 µM), 31.8%; in [20] (at 0.5 µM) it was 32.3% (inactive); in [20] (setting [24]), 16.7%; in test [20] (setting [25]), 40.1%. The inhibition was -5.85% in [20] (single agent, at 0.05 µM) and 88.6% in test [20] (single agent, at 5 µM).
`CCS(=O)(=O)c1ccc2oc(-c3ccc4ccccc4c3)nc2c1`: the result in test [1], in test [2] and in [3] was inactive.
With `Cc1cc2c(F)c(Oc3ncnn4cc(OCC(C)OC(=O)C(C)N)c(C)c34)ccc2[nH]1` (stereo not drawn), the AC50 in test [1] and in test [2] was 16.6 µM (active) throughout. Further, the fold change is 1.09 (inactive) in [21] (stronger effect = lower value, cell number ratio, induced over uninduced) and 0.564 in test [21] (measured here: relative caspase fold change +Dox/-Dox). Further, the cell count in [21] (measured here: total cells with miR-34 induction, stronger effect = lower value) was determined as 4840; in [21] (measured here: total cells without miR-34 induction), 4460. Also, the z-score is 0.128 (inactive) in test [22] (MELAS cybrid survival, CellTiter-Glo 48 h, stronger effect = higher value) and 1.06 in test [22] (Rieske KO mouse fibroblast survival, CellTiter-Glo 72 h).
In the case of `Cn1cc(-c2nc(N[C@@H]3CCCC[C@@H]3N)c(F)c3c2C(=O)NC3)cn1`, the outcome in [1], in [2], in [4] and in [3] was inactive.

Source of the values: PubChem BioAssay.
